# MARV entry inh: inhibitors of Marburg virus binding or entry into cells; Marburg virus pseudotype entry/binding inhibition, cell-based; Potency, µM (top dose mostly 49.2 µM), inactives show at the top dose activity change, negative = inhibition, actives largely listed as inhibitors; 18,000 compounds, 6.5% hits
# Lassa entry: inhibitors of Lassa virus binding or entry into cells; Potency, µM (top dose mostly 49.2 µM), inactives show at the highest dose activity change, negative = inhibition, actives largely listed as inhibitors; 18,000 compounds, 4.1% hits; Lassa virus pseudotyped entry inhibition, cell-based qHTS
# Active calls of the source: *; ? = inconclusive; · = no result given; [ ] = dose if it differs, or a comment. Compounds with a hit are over-represented: about 8.6% of the library has one in this group of screens. Calls come from the whole dose curve; tested in HEK293 cells. % is set by controls: 0 for no effect and ±100 for the full control effect; potency is the fitted concentration of half-maximal effect.
SMILES,MARV entry inh,Lassa entry
CCCNC(=O)N1C2=NC(C(=O)OC)=C(C(=O)OC)[C@@H]3N(C)c4ccccc4[C@]23C[C@H]1C(=O)OC,6.7%[8.59 µM],-5.7%[8.59 µM]
CC=COC(=O)N[C@@H](c1ccccc1)[C@]1(C(=O)OCC)CCCC1=O,2.3%[8.59 µM],8.9%[8.59 µM]
COCCCC/C(=N\OCCN)c1ccc(C(F)(F)F)cc1,14.1µM*,-17.1%
O=C(Nc1cccc(N2CCC(NCc3cnn(-c4cccc(F)c4)c3)CC2)c1)c1ccncc1,2.51µM*,6.9%
COc1cc(OC)c2c(-c3cccc(-c4ccc(OC(F)(F)F)cc4)c3)cc(=O)oc2c1,-10.3%,-14.7%
C[C@]12CC[C@H](OS(=O)(=O)O)CC1=CC[C@@H]1[C@@H]2CC[C@]2(C)C(=O)CC[C@@H]12,-8.2%,-7.4%
COCCN1C(=O)NC(c2cccc(C(F)(F)F)c2)C(C(C)=O)=C1C (centres undefined),11.2%[8.59 µM],-23.9%[8.59 µM]
COc1cc2c3cc1Oc1c(OC)c(OC)cc4c1C(Cc1cccc(c1)Oc1ccc(c(O)c1)CC3N(C)CC2)N(C)CC4 (centres undefined),-5.2%,-4.3%
COc1ccc(-c2cc3c(N)ncnc3o2)cc1,91.1%,55.1%
CCN1C(=NCc2cc(OC)c(OC)c(OC)c2)NC(c2cccc(F)c2)C(C(=O)OC)=C1C (centres undefined),-5.5%[8.59 µM],22.3%[8.59 µM]
O=C(C=Cc1ccccc1)Nc1cccc(C(=O)NCCc2ccccc2)c1,7.6%,-12.6%
CN1CCC(=C2c3ccccc3CCc3cccnc32)CC1,-24.5%,-4.5%
CCN1C(=O)[C@@H]2[C@H]3[C@H](O)[C@H](O)CC(=NOC[C@H]4O[C@H](c5ccccc5)C=C[C@H]4Oc4ccc(OC)cc4)[C@@H]3CC[C@H]2C1=O,-28.3%[8.59 µM],-11.5%[8.59 µM]
CN1CCC[C@H]1c1cccnc1,6.1%,6.9%
COc1ccc(O[C@H]2C=C[C@@H](c3ccccc3)O[C@H]2COC(=O)CCC(C)=NO[C@H](C)CN2CCCc3nc(C)c(C)cc32)cc1,-24.2%[8.59 µM],3.5%[8.59 µM]
CN(C)CCCN1c2ccccc2Sc2ccc(C(F)(F)F)cc21,11.2µM*,?
CN(C)c1ccc(-c2nccc(NCc3ccccc3)n2)cc1,?,-18.0%
CCN(CC)CCOC(=O)C1(c2ccccc2)CCCC1,-31.3%,-25.5%
Oc1ccc2c3c1O[C@H]1c4c(c5ccccc5n4Cc4ccccc4)C[C@]4(O)[C@H](C2)N(CC2CC2)CC[C@@]314,11.2µM*,15.8µM*
C=COC[C@@H]1CN2[C@H](c3ccc(Br)cc3)[C@H](C)CC[C@H]2C(=O)O1,31.0%[8.59 µM],10.7%[8.59 µM]
OC[C@H]1O[C@H](C#Cc2ccc(F)cc2F)C=C[C@H]1O,?,-16.4%[8.59 µM]
CC(C)CCON=O,-22.8%,-6.0%
CSC[C@H]1CN(c2ccc(Br)cc2)C(=O)[C@H]1CC(=O)Nc1ccc(Br)cc1,-25.7%,-27.7%
COc1cc(OC)c(OC)cc1CN1CCCC(c2nc(C)ncc2-c2ccc(F)cc2)C1 (centres undefined),11.2µM*,-13.2%
C/C=C(/C)C(=O)O[C@H]1C(C)=C2[C@H]([C@@H]1OC(=O)CCCCCCC)[C@@](C)(OC(C)=O)C[C@H](OC(=O)CCC)[C@@]1(O)[C@H]2OC(=O)[C@@]1(C)O,22.4µM*,44.7µM*
SMILES,MARV entry inh,Lassa entry
O=S1(=O)c2ccc(Br)cc2N2CCC[C@@H]2CN1Cc1ccc(Cl)cc1,?,0.9%
COc1ccccc1N1CCN(CCCCN2C(=O)CCC2=O)CC1,-4.7%,2.2%
N#Cc1cccc(-c2nc(N3CCNCC3)c3ccccc3n2)c1,15.8µM*,-0.8%
CNC(=O)[C@@H]1C[C@@H](NCc2cccc(Oc3ccccc3)c2)CN1C(C)C,10µM*,3.0%
C=CCc1ccccc1OCC(O)CNC(C)C (centres undefined),11.2µM*,1.1%
Oc1ccc2c3c1O[C@H]1c4[nH]c5ccccc5c4C[C@]4(O)[C@H](C2)N(CC2CC2)CC[C@@]314,22.4µM*,?
CNCCC(Oc1ccccc1OC)c1ccccc1 (centres undefined),?,-0.1%
COC(=O)N[C@@H](C=Cc1ccco1)[C@]1(C(=O)OC)CCCC1=O,3.0%[8.59 µM],4.9%[8.59 µM]
COC(=O)C(C)c1ccc(C(=O)c2cccs2)cc1 (centres undefined),4.0%,0.0%
COC(=O)C1=C(C(=O)OC)[C@@H]2N(Cc3ccccc3)c3ccccc3[C@@]23CCC(=O)N(CC2CC2)C3=N1,?,-5.7%[8.59 µM]
COc1cccc(CCc2ccccc2OCC(CN(C)C)OC(=O)CCC(=O)O)c1 (centres undefined),11.2µM*,22.4µM*
C=CCN1c2ccccc2[C@]23CCC(=O)N(Cc4ccco4)C2=NC(C(=O)OC)=C(C(=O)OC)[C@H]13,-1.4%[8.59 µM],-14.3%[8.59 µM]
c1ccc(COC[C@H]2CO2)cc1,10.1%,4.4%

# Compound activity deposited in PubChem by National Center for Advancing Translational Sciences (NCATS).
